BCR signal inh: chronic active BCR signaling inhibition | AID 493014 | ABC-DLBCL IkBa-CBG/CBR reporter, luminescence ratio, 4 h | hit rate 0.05% among 340,000 | Potency, µM (series often up to 46.1 µM), for the others: at the top dose activity change, negative = inhibition, hits mostly inhibitors; active = well fitted inhibition curve with a large enough effect in the signal ratio, with a control signal flat, not every such curve was filed as active; inconclusive = small, poorly fitted or top-dose-only effect, or effect the other way, or a change in a side signal; the % refers to the signal ratio;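 also: plate controls were basal doxycycline-induced cells for no effect and cells given 10 µM MG132 for full effect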
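Concentration-response series (up to 46 uM) were applied to TMD8 dual-reporter cells for 4 h at 37C with doxycycline. Green/red ratio, after filter-overlap correction, defined %Activity; red signal alone was normalised to basal cells and zero luminescence.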
Tb PGK inh: inhibitors of T. brucei phosphoglycerate kinase. AID 602233. hit rate 0.043% among 380,000. PGK/GAPDH coupled, Kinase-Glo luminescence, 60 min. Potency, µM (doses to about 57.5 µM), without a hit: at the top dose activity change, negative = inhibition, most hits filed as inhibitors. P07378; also: % is scaled to controls: 0 for no effect and ±100 for the full control effect; nearly all actives have a fitted effect of over 60% in size
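Luminescent ATP detection (Kinase-Glo Plus) follows a 60-minute room-temperature incubation, with wells lacking PGK as controls. Buffer: 100 mM TEA (pH 7.6), 5 mM MgCl2, 0.01% Tween-20. Coupling enzyme GAPDH (100 nM final) supplies unstable 1,3-BPG in-well.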
USP2a inh: blocks human ubiquitin-specific protease USP2a; Potency, µM (doses to about 38.3 µM), inactives show at the highest dose activity change, negative = inhibition, actives largely listed as inhibitors; USP2 core, Ub-CHOP2 coupled fluorogenic reporter, 485/531; hit rate 0.01% among 330,000;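 also: plate controls were DMSO wells for no effect and full inhibition by NEM control for full effect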
Target sequence (O75604 whole entry, looked up): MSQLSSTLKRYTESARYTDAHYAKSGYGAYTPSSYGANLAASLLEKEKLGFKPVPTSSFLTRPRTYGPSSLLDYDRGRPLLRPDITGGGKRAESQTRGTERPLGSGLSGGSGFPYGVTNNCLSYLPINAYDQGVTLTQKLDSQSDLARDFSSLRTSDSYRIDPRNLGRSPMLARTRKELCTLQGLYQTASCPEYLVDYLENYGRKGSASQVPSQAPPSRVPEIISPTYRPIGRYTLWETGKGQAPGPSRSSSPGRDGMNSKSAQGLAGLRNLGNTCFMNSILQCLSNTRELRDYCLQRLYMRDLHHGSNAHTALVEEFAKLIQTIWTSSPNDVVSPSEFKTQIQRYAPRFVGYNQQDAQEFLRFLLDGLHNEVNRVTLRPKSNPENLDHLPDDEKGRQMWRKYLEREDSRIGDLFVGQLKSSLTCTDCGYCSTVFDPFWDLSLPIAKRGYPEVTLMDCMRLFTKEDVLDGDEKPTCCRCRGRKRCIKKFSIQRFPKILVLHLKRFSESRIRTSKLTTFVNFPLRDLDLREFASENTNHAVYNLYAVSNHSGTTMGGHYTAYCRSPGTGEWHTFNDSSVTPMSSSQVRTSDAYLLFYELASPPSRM
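USP2 core (10nM final) preincubated 30min RT with compound in 20mM Tris-HCl pH 8.0, 2mM CaCl2, 2mM beta-mercaptoethanol, 0.05% CHAPS; 25nM Ub-CHOP2 plus 25nM reporter substrate added, fluorescence (Ex485/Em531) read after 60min.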
Tb PFK inh-1: blocks T. brucei phosphofructokinase. T. brucei PFK, ADP-Glo luminescence. Potency, µM (titrated, usually from 57.5 µM), inactives show at the top dose activity, negative = inhibition, actives largely listed as inhibitors. hit rate 0.17% among 330,000. O15648;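 also: 0% = uninhibited 1x PFK enzyme wells and -100% = no-enzyme wells; nearly all actives have a fitted effect of over 60% in size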
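In TEA buffer at pH 8.0 with 5 mM MgCl2, enzyme (1.25 nM) converted F6P (0.5 mM) and ATP (0.1 mM) for 45 min at room temperature. ADP product was read by luciferase luminescence.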
RGS4 inhibitor: inhibitors of human regulator of G protein signaling 4; Transcreener GDP fluorescence polarization, RGS4-accelerated GTP hydrolysis; Potency, µM (doses to about 114 µM), inactives show at the top dose activity change, negative = inhibition, actives largely listed as inhibitors; hit rate 0.039% among 390,000; AID 504845; also: % is scaled to controls: 0 for no effect and ±100 for the full control effect; nearly all actives have a fitted effect of over 75% in size
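MLSMR compounds (23 nl, pin-transferred) preincubated 10 min at room temperature with a 500nM (2x) first reagent, then RGS4 at 900nM (2x) plus Transcreener GDP mix added; fluorescence polarization (620/688 nm) read before and after 90 min at 30 °C.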
TbPFK ATP: inhibits T. brucei PFK measured by ATP depletion | Potency, µM (titrated, usually from 57.5 µM), inactives show at the highest dose inhibition | hit rate 47% among 1,100 | AID 504636 | Tb PFK enzyme, ATP depletion, Kinase-Glo Plus luminescence | shares compounds with Tb PFK inh-1; calls by dose curve; also: nearly all actives have a fitted effect of over 60% in size
Tb PFK inh-2: validation of T. brucei phosphofructokinase inhibitors. shares compounds with Tb PFK inh-1. purified T. brucei PFK, ADP-Glo luminescence, 45 min. Potency, µM (top dose mostly 57.5 µM), inactives show at the top dose activity change, negative = inhibition, usual class: inhibitors. hit rate 41% among 1,100. AID 504637;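 also: plate controls were full PFK enzyme control for no effect and no enzyme control for full effect; nearly all actives have a fitted effect of over 60% in size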
* = called active by the depositor; i = inactive; ? = inconclusive; nt = not tested or not shown; [ ] = another dose, or the depositor's remark. This is a sample that favours compounds with a hit; in the whole collection about 0.25% have one here. Unless noted, calls follow the shape of the dose curve; as a rule, active = well fitted curve in the direction sought with a large enough effect; inconclusive = small, poorly fitted or top-dose-only effect, or another doubt; inactive = no such curve, though single readings can be large; an effect the other way counts as inactive or inconclusive. Potency is read from the fitted curve at half-maximal effect.

SMILES | BCR signal inh | Tb PGK inh | USP2a inh | Tb PFK inh-1 | RGS4 inhibitor | TbPFK ATP | Tb PFK inh-2
CCOC(=O)Cn1c(=N)n(CCOc2ccc(F)cc2)c2ccccc21 | ? | -11% | 0% | 5.4µM* | -2% | 3µM* | 5.4µM*
CCCN1CNc2c(c(=O)[nH]c(=S)n2CCc2ccsc2)C1 | nt | nt | nt | nt | 5% | nt | nt
C/C(=N\NC(=O)Cc1ccc(Cl)c(Cl)c1)c1cccnc1 | 0% | -1% | 0% | 19µM* | 0% | 12µM* | ?
S=C(NCc1ccccc1)N1CCN(c2cccc(Cl)c2)CC1 | 8% | 3% | 7% | 27µM* | -1% | 24µM* | 27µM*
Nc1nnc(Cc2cccc(Br)c2)s1 | 5% | -4% | 7% | ? | 13% | 21µM* | 30µM*
Cc1nnc(NCCc2ccccc2)[nH]c1=O | -1% | -9% | 1% | ? | -1% | 24µM* | 27µM*
N=c1ccn(Cc2ccc(Cl)c(Cl)c2)cc1 | 1% | -7% | 2% | 1.7µM* | 31% | 2.4µM* | 5.4µM*
O=C(Nc1nc(-c2ccco2)c(-c2ccco2)s1)c1cnccn1 | 24% | -14% | -16% | 12µM* | -13% | 1% | 0%
O=c1[nH]sc2cc(F)ccc12 | ? | 6% | 0% | ? | -108% | 19µM* | 27µM*
O=C(Nc1nnc(-c2ccccc2)s1)c1ccccc1O | ? | 0% | 0% | ? | -16% | -28% | ?
CC(C)(C)CC(=O)Nc1cc(S(=O)(=O)N2CCOCC2)ccc1N1CCCC1 | 15% | -4% | -8% | ? | -40% | -32% | ?
O=C(NCCc1ccccc1)c1noc2c1CCc1ccccc1-2 | 4% | 1% | 3% | -2% | -19% | nt | nt
Cc1cccc(-c2nnn3c2nc(NCCc2ccc(S(N)(=O)=O)cc2)c2ccccc23)c1 | -12% | -8% | 1% | -4% | 2% | nt | nt
Cc1ccc(Cn2cc(C=O)c3ccccc32)cc1 | 2% | -6% | 2% | -3% | 6% | nt | nt
CS(=O)(=O)N1CC(C(=O)NN)Oc2ccc(Cl)cc21 (stereo not drawn) | -1% | -8% | 0% | ? | 15% | nt | nt
CCc1ccc(CNCCc2ccc(F)cc2)cc1 | -1% | 1% | 3% | -2% | 0% | nt | nt
CCc1ccc(OCCCCn2c(CCNC(=O)C3CCCCC3)nc3ccccc32)cc1 | nt | nt | nt | nt | -2% | nt | nt
Cc1cc(NS(=O)(=O)c2ccc(NC(=O)Cc3ccc([N+](=O)[O-])cc3)cc2)no1 | -1% | 4% | 0% | 2.4µM* | -8% | 0.85µM* | 1.5µM*
O=C(O)c1ccc(N=Nc2c(O)[nH]c3cc(Cl)ccc23)cc1 | ? | 0% | -8% | ? | -27% | -25% | ?
COc1cccc(CNc2nc(Cl)nc3nc[nH]c23)c1 | nt | nt | nt | nt | 15% | nt | nt
CN1c2ccccc2-c2nc(SCC(=O)Nc3ccccc3C(F)(F)F)ncc2S1(=O)=O | nt | 9% | nt | nt | -7% | nt | nt
C[C@@H]1NCCc2cc(O)c(O)cc21 | -3% | 9% | 3% | ? | -4% | 8.5µM* | ?
Cc1cccc(CNc2ncnc3ccc(-c4ccc5c(ccn5C)c4)cc23)c1 | ? | nt | 3% | 1% | nt | nt | nt

Screens (PubChem)
